According to the supplement of paper PMC10338343:
± gives the standard deviation.

What was measured:
[1] = system: MILI (PIWIL2) piRISC loaded with piRNA #1 (26 nt); test: pre-steady-state target cleavage rate (min^-1); guide: piRNA #1 5'p-UGAGGUAGUAGGUUGUAUAGUAUCCA; higher = faster piRNA-guided slicing of the target; details: auxiliary factor: 500 nM mouse GTSF1;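 also: 1 nM active piRISC with 0.1 nM target library at 33 °C single turnover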
Summary of the method: (§1)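 For Cleave-'n-Seq, a transcribed, DNA-blocked target RNA library […] met 1 nM active affinity-purified piRISC with one synthetic guide at 33 °C for 0–8 or 0–960 min in HEPES–potassium acetate buffer, with or without 500 nM GTSF1 partner protein. Uncleaved targets were sequenced and normalised to depth and weakly complementary targets, with three trials pooled and k3 capped at 0.0001 min^-1. A burst-and-steady-state fit supplied the pre-steady-state cleavage rate.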

[2] = system: EfPiwi piRISC loaded with piRNA #1 (26 nt); test: pre-steady-state target cleavage rate (min^-1); auxiliary factor: 500 nM Ephydatia muelleri Gtsf1; guide: piRNA #1 5'p-UGAGGUAGUAGGUUGUAUAGUAUCCA; MIWI and MILI are mouse PIWI proteins and EfPiwi is from a freshwater sponge; tags in brackets are library labels; higher = faster piRNA-guided slicing of the target
Summary of the method: as §1

| Sequence | pre-steady-state target cleavage rate [1] | pre-steady-state target cleavage rate [2] |
| --- | --- | --- |
| GGAGACCUAUCUAUACAACCUGCUACCUCA | 0.0162 ± 0.0048 | 0.00697 ± 0.0045 |
| GGAGUCGAAACUAUACAACCUACUACCUCA | 0.18 ± 0.019 | 0.0604 ± 0.021 |
| GGAGAGGAUACUAUAUCAACCUACUACCUCA | 0.107 ± 0.0098 | 0.0145 ± 0.0066 |
| GGAGAGGAUACUUUACAAGCUACUACCUCA | 0.149 ± 0.014 | 0.00384 ± 0.0021 |
| GGAGACCAUACUAUACAAGCUACUACCUGA | 0.157 ± 0.019 | 0.00543 ± 0.0026 |
| GGAGAGGAUACUAUAGAACCUACUACCUGA | 0.0217 ± 0.005 | 0.00264 ± 0.0017 |
| GGAGACGAUUCUAUACAAGCUACUACCUCA | 0.239 ± 0.01 | 0.00369 ± 0.003 |
| GGAGACCUAUGAUAACAACCUACUACCUACA | 0.0036 ± 0.0024 | < 0.0001 |
| GGAGACCUAACUAUACAACCUACUACGUCA | 0.0415 ± 0.014 | 0.00274 ± 0.0023 |
| GGAGACCUUACUAUACAACCUAGUUCCUCA | 0.0143 ± 0.0048 | 0.00334 ± 0.0033 |
| GGAGUGGAUACUAUACAUGCUACUACCUCA | 0.109 ± 0.0081 | 0.00896 ± 0.0037 |
| GGAGACGAUACUAUACAACGUACUACCUCA | 0.0266 ± 0.0047 | 0.00525 ± 0.0016 |
| GGAGACGAUCCUAUACAACCUACUACCUCA | 0.174 ± 0.025 | 0.0157 ± 0.0085 |
| GGAGACCAAACUUUACAACCUACUACCUCA | 0.137 ± 0.034 | 0.011 ± 0.0057 |
| GGAGACCAAACUAAACAACCUACUACCUCA | 0.104 ± 0.027 | 0.00793 ± 0.0036 |
| GGAGAGGAUACUAUACAACCUACAACCUCA | 0.111 ± 0.015 | 0.00428 ± 0.0019 |
| GGAGAGGAUACGUAUACAACCUACUACCUCA | 0.0772 ± 0.011 | 0.0803 ± 0.032 |
| GGAGACCAUAGAUUACAACCUACUACCUCA | 0.0355 ± 0.0071 | 0.00655 ± 0.0034 |
| GGAGACCUUACAUUACAACCUACUACCUCA | 0.0294 ± 0.0055 | 0.00334 ± 0.0033 |
| GGAGACGAUACUAUACAACCUACUACCUCCA | 0.214 ± 0.014 | 0.02 ± 0.0073 |
